Laboratory results from PubChem BioAssay (NCI).
About 83,000 compounds went through this panel and 20% of them were active in at least one assay; those are over-represented in the sample as a whole.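 A percent growth of 40 corresponds to 60% growth inhibition; 0 means no net growth; -100 means all cells died. Active threshold: below 10.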 Calls of active or inactive are those of the source.

Tests used:
Experiment in all cases: NCI-60 one-dose screen, 48 h (100 = growth as untreated, 0 = no growth, -100 = all killed)
Conditions in all cases: 10 µM unless noted
DU-145 prostate = tested on: DU-145 prostate
K-562 leukemia = tested on: K-562 leukemia
MALME-3M melanoma = tested on: MALME-3M melanoma
MDA-MB-231 breast = tested on: MDA-MB-231 breast
RXF 393 renal = tested on: RXF 393 renal
SF-268 CNS = tested on: SF-268 CNS
SF-295 CNS = tested on: SF-295 CNS
SF-539 CNS = tested on: SF-539 CNS
UACC-257 melanoma = tested on: UACC-257 melanoma
M14 melanoma = tested on: M14 melanoma

Measured: growth

COc1ccc2oc(=O)cc(-c3nc4ccc(N)cc4[nH]3)c2c1
inactive: DU-145 prostate 97.5% | K-562 leukemia 119% | MALME-3M melanoma 121% | MDA-MB-231 breast 74.2% | RXF 393 renal 95.1% | SF-268 CNS 87.5% | SF-295 CNS 90.2% | SF-539 CNS 82.3% | UACC-257 melanoma 132% | M14 melanoma 114%

O=C(/C(=C\c1c(-c2ccccc2)[nH]c2ccccc12)S(=O)(=O)c1ccccc1)c1ccccc1
active: K-562 leukemia 8% | SF-295 CNS -6.63%
inactive: DU-145 prostate 68.5% | MALME-3M melanoma 83.3% | MDA-MB-231 breast 49.8% | RXF 393 renal 46.7% | SF-268 CNS 62.1% | SF-539 CNS 75.4% | UACC-257 melanoma 32.3% | M14 melanoma 49.7%

Nc1c(C(=O)Nc2cccc3ccccc23)sc2nc3c(cc12)CCCCCC3
active: K-562 leukemia 9.1% | SF-539 CNS -0.219% | M14 melanoma 3.04%
inactive: DU-145 prostate 14.9% | MALME-3M melanoma 75.9% | MDA-MB-231 breast 39.3% | RXF 393 renal 21.8% | SF-268 CNS 45.6% | SF-295 CNS 23.7% | UACC-257 melanoma 68.8%

C#CCN1C(=O)c2ccccc2N(CC#C)C12CCN(Cc1cn(CC(=O)Nc3ccccc3C(N)=O)nn1)CC2
inactive: DU-145 prostate 98.7% | K-562 leukemia 92.4% | MALME-3M melanoma 102% | MDA-MB-231 breast 89.9% | RXF 393 renal 90.5% | SF-268 CNS 91.7% | SF-295 CNS 85.5% | SF-539 CNS 91.5% | UACC-257 melanoma 103% | M14 melanoma 89.3%

O=CN1N=C(c2ccc3c(c2)OCO3)CC1c1cccc(Nc2ccnc3cc(C(F)(F)F)ccc23)c1 (stereo not given)
inactive: DU-145 prostate 86.4% | K-562 leukemia 37% | MALME-3M melanoma 101% | MDA-MB-231 breast 78.2% | RXF 393 renal 86.4% | SF-268 CNS 65.4% | SF-295 CNS 83.1% | SF-539 CNS 90.5% | UACC-257 melanoma 86.8% | M14 melanoma 78.6%

Cc1cccc(C)c1Nc1nnc(-c2ccc(F)cc2)o1
inactive: DU-145 prostate 99.9% | K-562 leukemia 118% | MALME-3M melanoma 96.5% | MDA-MB-231 breast 104% | RXF 393 renal 98.5% | SF-268 CNS 96.2% | SF-295 CNS 102% | SF-539 CNS 99.7% | UACC-257 melanoma 116% | M14 melanoma 96.8%

COC(=O)c1cc2c3c(cc(O)c2[nH]1)N(C(=O)C1Cc2cc(OC)c(OC)c(OC)c2N1)CC3CCl (stereo not given)
active: DU-145 prostate -99.1% | K-562 leukemia 1.56% | MALME-3M melanoma -58.1% | MDA-MB-231 breast -41.3% | RXF 393 renal -99.4% | SF-268 CNS -5.75% | SF-295 CNS -40.6% | SF-539 CNS -74.7% | UACC-257 melanoma -72.3% | M14 melanoma -25.1%

COc1ccc(NC(=O)c2sc3nc(C)c(C(C)=O)cc3c2N)cc1
inactive: DU-145 prostate 102% | K-562 leukemia 86.2% | MALME-3M melanoma 115% | MDA-MB-231 breast 102% | RXF 393 renal 105% | SF-268 CNS 102% | SF-295 CNS 97.7% | SF-539 CNS 87.8% | UACC-257 melanoma 88.7% | M14 melanoma 100%

C=C1C(=O)O[C@H]2[C@H]1CC/C(COC(=O)N1CCC[C@H]1C(=O)Nc1ccc(OC)c(C(N)=O)c1O)=C\CC[C@@]1(C)O[C@@H]21
inactive: DU-145 prostate 39.4% | K-562 leukemia 11.2% | MALME-3M melanoma 27.3% | MDA-MB-231 breast 46% | SF-268 CNS 54.6% | SF-295 CNS 90.1% | UACC-257 melanoma 25.2% | M14 melanoma 36.5%
active: RXF 393 renal -12.7% | SF-539 CNS -4.09%

CN1CCN(S(=O)(=O)O[C@@H]2C(=O)N(c3cc4c5ccccc5ccc4c4ccccc34)[C@H]2c2ccc(F)cn2)CC1
inactive: DU-145 prostate 94.4% | K-562 leukemia 74.7% | MALME-3M melanoma 115% | MDA-MB-231 breast 38.8% | RXF 393 renal 77.6% | SF-268 CNS 79.7% | SF-295 CNS 96.5% | SF-539 CNS 104% | UACC-257 melanoma 88.1% | M14 melanoma 90.9%

CC1(C)CC[C@]2(c3nnc(-c4ccncc4)o3)CC[C@]3(C)C(=CC[C@@H]4[C@@]5(C)CCC(=O)C(C)(C)[C@@H]5CC[C@]43C)[C@@H]2C1
inactive: DU-145 prostate 91.2% | K-562 leukemia 62.1% | MALME-3M melanoma 86.1% | MDA-MB-231 breast 87% | RXF 393 renal 101% | SF-268 CNS 81.5% | SF-295 CNS 79.7% | SF-539 CNS 90.7% | UACC-257 melanoma 78.4% | M14 melanoma 84.3%

Cc1nc(C)c(C)nc1C
inactive: DU-145 prostate 108% | K-562 leukemia 93.1% | MALME-3M melanoma 102% | MDA-MB-231 breast 108% | RXF 393 renal 120% | SF-268 CNS 105% | SF-295 CNS 107% | SF-539 CNS 104% | UACC-257 melanoma 88.1% | M14 melanoma 101%

O=C(/C(=C/c1ccc([N+](=O)[O-])cc1)SCc1ccc(Cl)cc1)c1ccc(F)cc1
inactive: DU-145 prostate 86.3% | MALME-3M melanoma 85.7% | MDA-MB-231 breast 56.3% | RXF 393 renal 92% | SF-268 CNS 76.1% | SF-295 CNS 84.9% | SF-539 CNS 88.6% | UACC-257 melanoma 92.5% | M14 melanoma 47.3%
active: K-562 leukemia 1.3%
